# Shiga inhibitor: inhibitors of Shiga toxin in Vero cells; Vero cells, Shiga toxin protein synthesis inhibition reporter; inhibition, % at 38.7 µM; actives 9.2% (n = 290,000); AID 2315; in the data active = inhibition mostly above about 28%, no sharp cut-off; inactive = mostly below about 43%
# NS1 inh: blocks influenza NS1 protein function; Potency, µM (series often up to 46.1 µM); actives 0.4% (n = 270,000); AID 2326; calls by dose curve; also: actives are rising curves; nearly all actives have a fitted effect of over 50% in size
#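 S. cerevisiae expressing influenza A NS1, grown in glucose, washed, then diluted 1:100 into pH 6.0 -URA galactose medium with 23 nl compound. Growth recovery read as OD600; NS1-free strain serves as control.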
# SARS PLP yeast: blocks SARS-CoV papain-like protease in a yeast assay. Potency, µM (highest dose often 32.9 µM), actives largely listed as activators. AID 485353. S. cerevisiae expressing SARS-CoV PLpro, growth rescue. actives 0.19% (n = 330,000); calls by dose curve; also: nearly all actives have a fitted effect of over 55% in size
# Pf growth 96h: P. falciparum growth inhibition at 96 hours | Potency, µM (titrated, usually from 28.7 µM), hits mostly inhibitors | actives 6.9% (n = 320,000) | P. falciparum luciferase reporter growth, 96 h
#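 Two parasite generations (96 h, 37 C, 5% CO2) of compound exposure in infected erythrocytes (0.05% parasitemia, 2% hematocrit). Luciferase-reporter P. falciparum; decreased luminescence indicates inhibited growth, aimed at apicoplast-acting delayed death.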
# Pf growth 48h: inhibits P. falciparum growth in the first generation, 48 h | P. falciparum luciferase growth in erythrocytes, 48 h | Potency, µM (titrated, usually from 28.7 µM), hits mostly inhibitors | actives 5.9% (n = 310,000) | AID 504832
#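 In quantitative HTS format, infected erythrocytes bearing luciferase-reporter parasites were treated for a single generation at 37 C. Luminescence after adding detection reagent served as the growth measure.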
# Cycloheximide cs: affects cycloheximide protein synthesis inhibition readout, counter-screen; cell reporter, cycloheximide protein synthesis inhibition counterscreen; max response, %; actives 12% (n = 300,000); in the data active = max response mostly above about 13%, no sharp cut-off; inactive = mostly below about 14%; also: read at 38.3 µM for the half of the compounds with a filed dose
# Hits are given with their value; n = inactive; u = inconclusive; x = no result shown; + = active, no number; [ ] = remark or other dose. This is a sample that favours compounds with a hit; in the whole collection about 21% have one here. Unless noted, calls follow the shape of the dose curve; as a rule, active = well fitted inhibition curve with a large enough effect; inconclusive = small, poorly fitted or top-dose-only effect, or another doubt; inactive = no such curve, though single readings can be large or run the other way.
SMILES,Shiga inhibitor,NS1 inh,SARS PLP yeast,Pf growth 96h,Pf growth 48h,Cycloheximide cs
COc1cc2ncnc(NCc3ccccc3Cl)c2cc1OC,n,n,n,u,u,n
Cc1sc2ncn(-c3ccccc3)c(=O)c2c1C,n,n,n,n,n,n
O=C(NCc1ccc(F)cc1)C(C(=O)NCc1ccc(F)cc1)c1ncc(C(F)(F)F)cc1Cl,n,n,n,u,n,n
CC(c1cccs1)N(Cc1ccco1)C(=S)Nc1ccccc1Cl (configuration not stated),n,x,n,u,n,n
O=C(/C=C/c1ccc2c(c1)OCO2)NC1CCCC1,x,n,n,n,n,27
Cc1[nH]n(-c2ccccc2)c(=O)c1N=Nc1cccc(Cl)c1,n,n,n,n,n,n
Cc1ccc2nc(-c3cccc(S(=O)(=O)N(C)C)c3)cn2c1,+,n,n,n,n,54
COc1cccc(CN2CCN(Cc3nc(-c4cccc(F)c4F)oc3C)CC2=O)c1,n,n,n,u,13µM,n
Cc1ccc2nsnc2c1N,n,n,n,n,n,n
N#Cc1ccccc1OCC(=O)N(C1CCCCC1)C1CCS(=O)(=O)C1 (configuration not stated),x,x,n,n,n,x
COc1ccc(/C=C2\CCn3c2nc2cc(C(=O)O)ccc2c3=O)cc1OC,n,n,n,n,n,n
Cc1cccc(S(=O)(=O)Nc2cccc(-c3ccc(N4CCCCC4)nn3)c2)c1,73,x,x,x,x,59
COc1ccc(C2CC(c3ccccc3)Oc3cc(OC)ccc32)cc1 (configuration not stated),n,x,x,x,x,n
CCOC(=O)[C@H]1[C@H]2COc3ccc(C)cc3[C@@H]2N2C(=O)[C@@H](C)NC(=O)[C@@]12C,x,x,n,u,n,x
O=C(NCCCCc1ccccc1)Nc1ccc(F)cc1F,n,n,n,u,n,n
CC1=NN(c2ccccc2)C(=O)C1(C)C,n,n,n,9.28µM,n,n
O=C(Nc1ccccc1)c1ccncc1,n,n,x,n,n,n
CCN1CCN(S(=O)(=O)c2cc(OCC(=O)NC3CCCCC3)c(C)cc2Cl)CC1,n,n,n,n,2.1µM,n
Cc1cs/c(=N\N=C2CCCCC2)n1Cc1ccco1,69,x,n,n,n,34
CCCCOc1ccc(Cc2n[nH]c(=S)n2N)cc1,n,n,n,n,u,n
Cc1nc([N+](=O)[O-])cn1CC(=O)c1ccc(F)cc1,n,n,n,n,n,n
CCN(CC)CCN(C(=O)c1ccc(CN2CCCCC2)o1)C(C(=O)NC1CCCCC1)c1ccc(F)cc1 (configuration not stated),60,n,n,n,n,42
CCC(C)Sc1nnc(CSc2nc3nc(C)cc(C)n3n2)o1 (configuration not stated),n,n,n,u,n,n
CCNC(=O)CC1C(=O)N(c2ccccc2)C(=O)N1Cc1ccc(OC)cc1 (configuration not stated),n,n,n,u,n,13
CCn1cc(C(=O)NCCCN2CCN(C)CC2)c(=O)c2cc(S(=O)(=O)N3CCc4ccccc4C3)ccc21,n,x,n,u,u,n
SMILES,Shiga inhibitor,NS1 inh,SARS PLP yeast,Pf growth 96h,Pf growth 48h,Cycloheximide cs
CCCc1[nH]nc2c1C(c1ccc(OCCN3CCOCC3)c(OC)c1)C(C#N)=C(N)O2 (configuration not stated),54.2,n,n,n,n,49.3
Cc1ccc(SCCC(=O)N2CCC(C)CC2)cc1,73,n,n,n,n,34
CC(C)N1CCc2c(sc(NC(=O)c3ccc([N+](=O)[O-])o3)c2C(N)=O)C1,n,n,n,4.7µM,13µM,28
CCN(Cc1cc2cc(OC)ccc2[nH]c1=O)C(=O)Cc1ccc(OC)cc1,n,n,n,n,u,n
CC[C@H](C)[C@@H](C(=O)NCCCCCCCCCCC(=O)N1CCN(C(=O)OC(C)(C)C)CC1)n1cc(CCCCCNC(=O)OC(C)(C)C)nn1,x,x,n,1µM,1.5µM,x
Cc1ccc(CNC(=O)CS(=O)(=O)Cc2nc(-c3ccc(C)cc3)oc2C)cc1,n,n,n,u,n,n
CCOC(=O)N1CCN(C(=O)c2ccc(C#CC3(O)CCCCC3)cc2)CC1,41,n,n,x,n,31
CCN(CC)S(=O)(=O)c1ccc2[nH]c(=O)cc(C(=O)Nc3ccccc3N3CCCC3)c2c1,n,n,n,u,u,n
COCCn1c(=N)c(C(=O)NCCc2ccc(OC)cc2)cc2c(=O)n3cccc(C)c3nc21,n,n,n,2.94µM,2.08µM,n
O=C(CCc1ccccc1)Nc1ccc(F)cc1F,67,n,n,x,n,23
Cc1cccc(N(C(=O)c2snc(C(N)=O)c2N)C(C(=O)NC2CCCC2)c2ccc(C)o2)c1 (configuration not stated),n,n,n,n,8.3µM,n
O=C(CSCc1cnn(-c2ccccc2)c1-n1cccc1)N1CCN(Cc2ccccc2)CC1,n,n,n,u,x,n
CCOC(=O)c1ccc(N2C(=O)CC(SCC(N)C(=O)OCC)C2=O)cc1 (configuration not stated),n,n,n,n,10.4µM,n
COc1ccc2cc(CN(CC3CCCO3)C(=S)NCc3ccco3)c(=O)[nH]c2c1 (configuration not stated),n,n,n,n,9.28µM,n
Cc1ccc(C(=O)NCC(=O)OCC(=O)NC(C)C2CC3CCC2C3)cc1 (configuration not stated),x,x,n,n,n,x
Cc1ccc(S(=O)(=O)N2CCOCC2)cc1NC(=O)COC(=O)COc1cccc2c1OC(C)(C)C2,x,x,n,n,n,x
CCc1ccc(S(=O)(=O)NCCc2cn3cccc(C)c3n2)s1,n,x,n,n,n,n
CS(=O)(=O)N1CCC(Oc2ccccc2C(=O)N2CCC[C@H]2CO)CC1,n,n,n,n,n,17
COc1ccc(CN2C3CCCC2CC(NC(=O)Nc2ccccc2)C3)cc1 (configuration not stated),n,n,n,u,10.4µM,n
COc1ccc(C(=O)C(C)OC(=O)CNC(=O)c2ccco2)cc1 (configuration not stated),x,x,n,x,x,x
COc1ccc(NC(=O)c2ccc(Oc3ncccn3)cc2)cc1,57,n,n,n,n,22
CC(C)c1ccc(C(=O)OCC(=O)NC2CCCC2)cc1,n,n,n,n,n,27
Cc1ccc(C(=O)CCC(=O)OCC(=O)N(C)c2c(N)n(Cc3ccccc3)c(=O)[nH]c2=O)cc1,x,x,n,n,n,x
O=C(CN1C(=O)COc2ccccc21)N(Cc1ccccc1)Cc1ccccn1,n,n,n,u,n,35
C(=N\Nc1nccc(-c2cccnc2)n1)/c1ccccc1,89,n,n,n,u,56
O=C(OCC(=O)N1CCCC1=O)C1CCN(S(=O)(=O)c2ccc(Cl)c(C(F)(F)F)c2)CC1,x,x,n,n,n,x
COc1ccc2[nH]c(C)cc(=O)c2c1,n,n,n,n,n,n
